# Experimental data: PubChem BioAssay (NCI)
# The panel holds about 79,000 compounds, 15% with a hit somewhere; the sample as a whole holds those more often. Active and inactive are the calls of the source. Cut-off read from the data, not from the text of the source: active = growth inhibition above about 70%; inactive = the rest.
# Assay: NCI Yeast Anticancer Drug Screen. Data for the bub3 strain (AID 167)
# Settings: S. cerevisiae bub3 mutant strain, at 50.0 µM, hits give high values
# Summary of the method: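 In this screen, a yeast mutant lacking normal mitotic checkpoint function is challenged with compound. Relative growth versus vehicle gives the inhibition value.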
row,Compound,growth inhibition
1,O=[N+]([O-])c1ccc(C(Br)Br)cc1,99.5% (active)
2,CC(C)(C)[Si](OC(=O)N(CCCl)CCCl)(c1ccccc1)c1ccccc1,68.6% (inactive)
3,CCCCCCCC[N+]12CN3CN(CN(C3)C1)C2,31.8% (inactive)
4,CC(C=O)[Se]c1ccccc1 (centres undefined),86.8% (active)
5,CCOP(=O)(N=Nc1cccnc1)OCC,20.1% (inactive)
6,COc1cc(/C=C/c2ccc(OC)c(O)c2)cc(OC)c1,98.2% (active)
7,ClC1CCCCC1[Se](Cl)(Cl)C1CCCCC1Cl (centres undefined),95.6% (active)
8,C/C(=N/NC(N)=S)c1ccc(Cl)cc1,95.3% (active)
9,O=C(Nc1ccccc1)c1cc([N+](=O)[O-])ccc1O.[Ni],59.8% (inactive)
10,CC1(C)N=C(N)N=C(N)N1c1ccc(OCCCCNC(=O)Nc2ccc(S(=O)(=O)F)cc2)c(Cl)c1,98.8% (active)
11,Nc1nc(N)c(-c2ccc(Cl)c(Cl)c2)c(COc2ccc(CNC(=O)Nc3cccc(S(=O)(=O)F)c3)cc2Cl)n1,13.2% (inactive)
12,CC(=O)[O-].CC(=O)[O-].O=C(N/N=C/c1cc(Cl)cc(Cl)c1[OH2+])c1ccncc1.[Co+2],48% (inactive)
13,CC(Br)C(=O)C(CCN(C)C)(c1ccccc1)c1ccc(Br)s1 (centres undefined),16.1% (inactive)
14,[N-]=[N+]=NC1(N=[N+]=[N-])C(=O)NN=C(c2ccccc2)C1=O (centres undefined),89.7% (active)
15,NC(=O)c1cc([N+](=O)[O-])c(Cl)c([N+](=O)[O-])c1Cl,88.2% (active)
16,Nc1nc(N)c(-c2ccc(Cl)c(Cl)c2)c(CCc2ccc(CNC(=O)c3cccc(S(=O)(=O)F)c3)cc2)n1,47.4% (inactive)
17,CCOC(=O)C(Cl)Cl,-18.3% (inactive)
18,C1=C[N-]c2c3c(ccc2=C1)=CC=C[N-]3.C1=C[N-]c2c3c(ccc2=C1)=CC=C[N-]3.F[P-](F)(F)(F)(F)F.[Cu+2],99.2% (active)
19,CCCCCCCCCCC(=O)O.[Pb],-16.1% (inactive)
20,CN(Cc1ccccc1)CC(O)c1cccc(I)c1 (centres undefined),56.2% (inactive)
21,CCOc1c(Br)cc(N=Cc2ccc(N(CCCl)CCCl)c(OC)c2)cc1Br,-15.8% (inactive)
22,COC(=O)C1ON(c2ccccc2)C2c3ccccc3-c3ccccc3C12 (centres undefined),67.2% (inactive)
23,COc1ccccc1C(Cc1ccc(N2C(N)=NC(N)=NC2(C)C)cc1)C(=O)Nc1ccc(S(=O)(=O)F)cc1 (centres undefined),98.8% (active)
24,O=[N+]([O-])c1cc([N+](=O)[O-])c(Cl)s1,99.5% (active)

# Assay: NCI Yeast Anticancer Drug Screen. Data for the mlh1 rad18 strain (AID 175)
# Settings: S. cerevisiae mlh1 rad18 strain growth inhibition; at 5.0 µM (retest, dose inferred, filed as 0.5); hits give high values
# Summary of the method: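 Steps: expose repair-defective yeast to compound; measure growth; express inhibition against vehicle-treated controls.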
row,Compound,growth inhibition
1,COc1ccc(CN2CCCN(Cc3ccc(OC)cc3OC)C2c2ccc(N(CCCl)CCCl)cc2)c(OC)c1,55% (inactive)
2,[Cl][Pt+2][Cl].[NH-]c1ccc([N+](=O)[O-])cc1[NH-],58% (inactive)
3,O=C(Oc1ccc(S(=O)(=O)F)cc1F)c1ccccc1Cl,21% (inactive)
4,Oc1c(I)cc(I)cc1I,-3% (inactive)
5,CCCCCCCCCCCCCCCC[N+](C)(C)CCOS(C)(=O)=O,98% (active)
6,CN(C)CC1(N)C(=O)NC(=O)NC1=O,-1% (inactive)
7,CC1=C(O)C(=O)C=C2C1=CC=C1[C@@]2(C)CC[C@@]2(C)[C@@H]3C[C@](C)(C(=O)O)CC[C@]3(C)CC[C@]12C,74% (active)
8,CCC[CH2][Sn]([CH2]CCC)([N]=C=S)[N]=C=S,93% (active)
9,O=C(C[n+]1ccccc1)C1CCc2ccccc2C1 (centres undefined),-6% (inactive)
10,[Cl][Pt][Cl].c1ccc([AsH](CC[AsH](c2ccccc2)c2ccccc2)c2ccccc2)cc1,99% (active)
11,COc1cc(/C=C\[N+](=O)[O-])ccc1O,51% (inactive)
12,Cc1sc(Cc2ccccc2)nc1-c1ccc(N=Cc2ccc(N(CCCl)CCCl)cc2)cc1,58% (inactive)
13,CC1(C)C2CCC([CH2][Hg][Cl])C1C2 (centres undefined),100% (active)
14,CC12C(=O)C=CCC1=CCC1C2CCC2(O)C(=O)OC3(C)C4CC5(C)C(COC16OC23C5C6=O)C(=O)O4 (centres undefined),32% (inactive)
15,O=C(CBr)OCC(Br)CBr (centres undefined),99% (active)
16,S=c1[nH]c2ccccc2s1.[Pb],-5% (inactive)
17,O=[N+]([O-])c1ccc(C(Br)Br)cc1,97% (active)
18,CC(C)(C)[Si](OC(=O)N(CCCl)CCCl)(c1ccccc1)c1ccccc1,15% (inactive)
19,CCCCCCCC[N+]12CN3CN(CN(C3)C1)C2,-1% (inactive)
20,CC(C=O)[Se]c1ccccc1 (centres undefined),12% (inactive)

row,Compound,growth inhibition
1,CCOP(=O)(N=Nc1cccnc1)OCC,2% (inactive)
2,COc1cc(/C=C/c2ccc(OC)c(O)c2)cc(OC)c1,-3% (inactive)
3,ClC1CCCCC1[Se](Cl)(Cl)C1CCCCC1Cl (centres undefined),43% (inactive)
4,C/C(=N/NC(N)=S)c1ccc(Cl)cc1,8% (inactive)
5,O=C(Nc1ccccc1)c1cc([N+](=O)[O-])ccc1O.[Ni],38% (inactive)
6,CC1(C)N=C(N)N=C(N)N1c1ccc(OCCCCNC(=O)Nc2ccc(S(=O)(=O)F)cc2)c(Cl)c1,-2% (inactive)
7,Nc1nc(N)c(-c2ccc(Cl)c(Cl)c2)c(COc2ccc(CNC(=O)Nc3cccc(S(=O)(=O)F)c3)cc2Cl)n1,2% (inactive)
8,CC(=O)[O-].CC(=O)[O-].O=C(N/N=C/c1cc(Cl)cc(Cl)c1[OH2+])c1ccncc1.[Co+2],4% (inactive)
9,CC(Br)C(=O)C(CCN(C)C)(c1ccccc1)c1ccc(Br)s1 (centres undefined),-6% (inactive)
10,[N-]=[N+]=NC1(N=[N+]=[N-])C(=O)NN=C(c2ccccc2)C1=O (centres undefined),31% (inactive)
11,NC(=O)c1cc([N+](=O)[O-])c(Cl)c([N+](=O)[O-])c1Cl,39% (inactive)
12,Nc1nc(N)c(-c2ccc(Cl)c(Cl)c2)c(CCc2ccc(CNC(=O)c3cccc(S(=O)(=O)F)c3)cc2)n1,30% (inactive)
13,CCOC(=O)C(Cl)Cl,2% (inactive)
14,C1=C[N-]c2c3c(ccc2=C1)=CC=C[N-]3.C1=C[N-]c2c3c(ccc2=C1)=CC=C[N-]3.F[P-](F)(F)(F)(F)F.[Cu+2],53% (inactive)
15,CCCCCCCCCCC(=O)O.[Pb],-5% (inactive)
16,CN(Cc1ccccc1)CC(O)c1cccc(I)c1 (centres undefined),-4% (inactive)
17,CCOc1c(Br)cc(N=Cc2ccc(N(CCCl)CCCl)c(OC)c2)cc1Br,73% (active)
18,COC(=O)C1ON(c2ccccc2)C2c3ccccc3-c3ccccc3C12 (centres undefined),42% (inactive)
19,COc1ccccc1C(Cc1ccc(N2C(N)=NC(N)=NC2(C)C)cc1)C(=O)Nc1ccc(S(=O)(=O)F)cc1 (centres undefined),2% (inactive)
20,O=[N+]([O-])c1cc([N+](=O)[O-])c(Cl)s1,99% (active)
